Results on eleven compounds are retold here after ChEMBL document CHEMBL3988442, “University of Dundee, Small-Polar-MMV Screening Library” (2021).

For some of these results: Entries with a potency or affinity are not part of this list.

Set-up in all cases: scale not given: direction of the effect not stated beside the values
The target of experiment [1] is Protein translocase subunit SecA (Escherichia coli (strain K12)) (UniProt P10408). Briefly: Assay to Identify E. coli SecA ATPase Inhibitors. Particulars: 30 µM. In kind it is functional.
Protein translocase subunit SecA (Escherichia coli (strain K12)), sequence (P10408 whole entry): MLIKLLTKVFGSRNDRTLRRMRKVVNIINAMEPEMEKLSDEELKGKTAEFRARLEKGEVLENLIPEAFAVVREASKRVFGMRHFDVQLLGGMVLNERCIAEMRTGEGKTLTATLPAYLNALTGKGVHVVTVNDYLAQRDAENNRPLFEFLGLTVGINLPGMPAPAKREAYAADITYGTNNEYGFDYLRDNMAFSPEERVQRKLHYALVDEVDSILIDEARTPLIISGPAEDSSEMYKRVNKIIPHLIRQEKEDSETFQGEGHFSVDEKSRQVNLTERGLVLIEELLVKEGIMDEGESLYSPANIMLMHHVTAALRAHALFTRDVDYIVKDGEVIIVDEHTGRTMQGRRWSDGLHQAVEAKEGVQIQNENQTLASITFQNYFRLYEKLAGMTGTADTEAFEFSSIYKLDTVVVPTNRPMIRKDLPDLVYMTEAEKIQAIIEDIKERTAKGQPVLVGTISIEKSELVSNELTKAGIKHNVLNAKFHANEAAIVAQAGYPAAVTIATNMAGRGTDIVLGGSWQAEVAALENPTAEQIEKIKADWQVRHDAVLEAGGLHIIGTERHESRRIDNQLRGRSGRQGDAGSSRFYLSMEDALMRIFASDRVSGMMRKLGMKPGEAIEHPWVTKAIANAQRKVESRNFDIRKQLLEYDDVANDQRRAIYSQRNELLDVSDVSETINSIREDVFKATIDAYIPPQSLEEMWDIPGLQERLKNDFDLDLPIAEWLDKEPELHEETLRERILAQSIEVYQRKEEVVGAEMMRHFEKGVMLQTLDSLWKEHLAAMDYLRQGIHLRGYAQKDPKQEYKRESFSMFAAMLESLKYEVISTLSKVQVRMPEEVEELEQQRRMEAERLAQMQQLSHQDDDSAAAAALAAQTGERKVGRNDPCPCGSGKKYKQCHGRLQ
In experiment [2] the target is T1, Ubiquitin-activating enzyme e1, putative (Leishmania donovani (strain BPK282A1)) (UniProt E9BSI1).
T1 sequence (whole entry): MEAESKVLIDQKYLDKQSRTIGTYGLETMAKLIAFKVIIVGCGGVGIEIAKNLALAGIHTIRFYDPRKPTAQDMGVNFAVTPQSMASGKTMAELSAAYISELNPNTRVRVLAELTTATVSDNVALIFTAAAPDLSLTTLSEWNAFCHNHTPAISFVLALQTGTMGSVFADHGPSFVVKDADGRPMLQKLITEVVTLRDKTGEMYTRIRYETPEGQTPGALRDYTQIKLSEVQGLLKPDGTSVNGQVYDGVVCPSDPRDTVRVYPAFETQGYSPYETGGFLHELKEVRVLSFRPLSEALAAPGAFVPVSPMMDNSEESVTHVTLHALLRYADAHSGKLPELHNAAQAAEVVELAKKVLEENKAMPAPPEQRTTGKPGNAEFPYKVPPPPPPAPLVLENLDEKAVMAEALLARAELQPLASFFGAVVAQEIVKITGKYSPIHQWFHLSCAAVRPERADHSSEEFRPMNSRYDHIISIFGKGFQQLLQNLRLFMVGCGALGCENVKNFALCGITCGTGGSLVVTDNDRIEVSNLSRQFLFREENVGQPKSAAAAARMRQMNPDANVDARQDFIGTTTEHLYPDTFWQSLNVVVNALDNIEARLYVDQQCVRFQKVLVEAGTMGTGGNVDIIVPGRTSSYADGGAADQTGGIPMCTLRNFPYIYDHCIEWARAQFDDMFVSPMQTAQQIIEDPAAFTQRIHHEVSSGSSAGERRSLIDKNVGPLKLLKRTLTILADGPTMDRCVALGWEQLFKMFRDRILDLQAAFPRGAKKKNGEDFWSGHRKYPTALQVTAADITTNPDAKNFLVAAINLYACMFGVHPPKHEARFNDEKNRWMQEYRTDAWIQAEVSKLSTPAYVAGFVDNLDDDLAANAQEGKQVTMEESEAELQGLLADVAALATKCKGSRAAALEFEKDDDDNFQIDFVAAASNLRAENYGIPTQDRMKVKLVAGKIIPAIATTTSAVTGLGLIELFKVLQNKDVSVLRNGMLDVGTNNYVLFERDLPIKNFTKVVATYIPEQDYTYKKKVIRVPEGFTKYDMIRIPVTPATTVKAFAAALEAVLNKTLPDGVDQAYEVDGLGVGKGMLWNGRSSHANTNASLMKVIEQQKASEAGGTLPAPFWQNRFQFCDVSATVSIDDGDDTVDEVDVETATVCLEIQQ
Briefly: Leishmania donovani Ubiquitin Activating Enzyme (LdE1). The format is functional. Particulars: 30 µM.

The target of experiment [3] is AMP-activated protein kinase, AMPK (Homo sapiens) (UniProt P54646+O43741+P54619+Q9UGJ0+Q9Y478+Q13131+Q9UGI9). Briefly: AMP-dependent Kinase enzyme assay. An in vitro enzyme assay that detects ADP turnover that is directly proportional to AMPK activity. This uses naive AMPK that is activated during the assay with MK-8722. The settings on record: 30 µM. The format is functional.

For experiment [4], the target named is Sialic acid-binding Ig-like lectin 9 (Homo sapiens) (UniProt Q9Y336). Briefly: Hs-Siglec9 ALPHAscreen SOP 20170721. Particulars: 10 µM. In general terms: In Alpha technology, singlet oxygen from a donor bead excites a nearby acceptor bead.
Sialic acid-binding Ig-like lectin 9 (Homo sapiens), sequence (Q9Y336 whole entry): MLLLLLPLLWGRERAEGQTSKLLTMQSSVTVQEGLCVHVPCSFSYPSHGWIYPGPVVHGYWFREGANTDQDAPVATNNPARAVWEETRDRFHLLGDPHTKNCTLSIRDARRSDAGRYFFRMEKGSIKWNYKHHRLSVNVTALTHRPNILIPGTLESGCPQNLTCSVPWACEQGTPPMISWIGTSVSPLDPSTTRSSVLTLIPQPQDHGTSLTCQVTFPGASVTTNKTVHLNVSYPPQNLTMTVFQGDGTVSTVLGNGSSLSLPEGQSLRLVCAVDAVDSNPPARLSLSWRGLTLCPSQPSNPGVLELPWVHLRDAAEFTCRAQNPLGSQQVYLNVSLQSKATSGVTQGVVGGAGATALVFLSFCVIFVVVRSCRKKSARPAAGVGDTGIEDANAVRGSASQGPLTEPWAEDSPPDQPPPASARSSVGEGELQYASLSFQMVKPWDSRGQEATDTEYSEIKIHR
For experiment [5], the system named is Trypanosoma cruzi. The experiment can be described thus: Trypanosoma cruzi phosphomannomutase and mannose-1-phosphate guanylyltransferase assay. In kind it is functional. The settings on record: 10 µM.
Experiment [6] deals with T2, Arginase-2, mitochondrial (Homo sapiens) (UniProt P78540).
T2 sequence (whole entry): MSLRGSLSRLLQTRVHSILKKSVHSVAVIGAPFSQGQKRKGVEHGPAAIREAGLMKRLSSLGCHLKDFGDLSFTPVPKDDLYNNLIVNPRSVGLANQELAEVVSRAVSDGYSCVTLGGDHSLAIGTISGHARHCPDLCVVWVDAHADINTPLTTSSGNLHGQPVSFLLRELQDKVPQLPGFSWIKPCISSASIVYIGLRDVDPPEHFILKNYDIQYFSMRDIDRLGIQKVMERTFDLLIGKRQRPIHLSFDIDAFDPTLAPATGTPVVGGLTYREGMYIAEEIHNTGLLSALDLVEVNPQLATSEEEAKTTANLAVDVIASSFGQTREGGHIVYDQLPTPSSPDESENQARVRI
The experiment can be described thus: in vitro enzyme assay to detect the production of urea directly proportional to the activity of Arginase II. Note: in the data most compounds retested in dose-response had high values. The format is functional. The settings on record: 33.3 µM.

The target of experiment [7] is T3, Proteasome subunit beta (Trypanosoma cruzi) (UniProt O96673).
T3 sequence (whole entry): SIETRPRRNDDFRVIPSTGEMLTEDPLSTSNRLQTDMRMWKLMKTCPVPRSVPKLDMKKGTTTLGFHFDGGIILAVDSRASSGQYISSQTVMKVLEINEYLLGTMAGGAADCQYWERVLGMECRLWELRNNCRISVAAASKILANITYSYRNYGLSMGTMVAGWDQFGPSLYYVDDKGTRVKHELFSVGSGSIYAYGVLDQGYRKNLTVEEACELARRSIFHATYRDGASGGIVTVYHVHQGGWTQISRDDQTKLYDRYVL
The experiment can be described thus: Trypanosoma cruzi proteasome chymotrypsin-like activity (TcProtChymo) assay. Note: in the data most compounds retested in dose-response had high values. In kind it is functional. The settings on record: 9.37 µM.

Experiment [8] is filed under the species Homo sapiens. The experiment can be described thus: To identify inhibition of the IFN signalling (Jak-Stat) pathway via expression of an eGFP reporter gene under the control of an IFN-stimulated response element (ISRE) containing MxA promoter. Particulars: 30 µM. The format is functional.
Experiment [9] has as its target T4, Tyrosyl-tRNA synthetase, putative (Trypanosoma cruzi (strain CL Brener)) (UniProt Q4DSP6).
T4 sequence (whole entry): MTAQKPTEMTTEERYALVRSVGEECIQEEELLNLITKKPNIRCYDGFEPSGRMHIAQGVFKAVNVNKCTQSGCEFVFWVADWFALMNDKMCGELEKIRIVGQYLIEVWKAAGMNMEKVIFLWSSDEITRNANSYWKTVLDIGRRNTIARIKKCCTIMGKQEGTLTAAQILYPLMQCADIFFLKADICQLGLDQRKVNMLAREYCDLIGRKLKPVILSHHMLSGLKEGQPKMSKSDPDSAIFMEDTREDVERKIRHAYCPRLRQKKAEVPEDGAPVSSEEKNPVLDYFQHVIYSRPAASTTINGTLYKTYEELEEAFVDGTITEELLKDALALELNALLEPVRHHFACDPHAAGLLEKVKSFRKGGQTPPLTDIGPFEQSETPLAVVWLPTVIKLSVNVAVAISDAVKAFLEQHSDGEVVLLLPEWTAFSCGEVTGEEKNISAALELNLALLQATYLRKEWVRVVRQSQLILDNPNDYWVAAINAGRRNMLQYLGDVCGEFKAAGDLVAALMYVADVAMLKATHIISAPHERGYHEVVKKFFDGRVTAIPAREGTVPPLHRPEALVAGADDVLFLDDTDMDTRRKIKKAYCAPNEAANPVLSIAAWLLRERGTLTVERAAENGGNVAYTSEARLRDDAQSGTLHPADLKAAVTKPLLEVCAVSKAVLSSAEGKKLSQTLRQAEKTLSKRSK
The experiment can be described thus: Trypanosoma cruzi tyrosyl tRNA synthetase (TcYRS) _High Tyrosine SOP. Note: in the data most compounds retested in dose-response had high values. In kind it is functional. Particulars: 30 µM.

The target in experiment [10] is T4, Tyrosyl-tRNA synthetase, putative (Trypanosoma cruzi (strain CL Brener)). The experiment can be described thus: Trypanosoma cruzi tyrosyl tRNA synthetase (TcYRS) SOP. In kind it is functional. The settings on record: 30 µM.
In experiment [11] the target is Chromo domain-containing protein 1 (Saccharomyces cerevisiae (strain ATCC 204508 / S288c) (Baker's yeast)) (UniProt P32657). Briefly: ScCHD-1 Enzyme Inhibition Assay. Note: in the data most compounds retested in dose-response had high values. The format is functional. The settings on record: 30 µM.
Chromo domain-containing protein 1 (Saccharomyces cerevisiae (strain ATCC 204508 / S288c) (Baker's yeast)), sequence (P32657 whole entry, the tested form may be a part): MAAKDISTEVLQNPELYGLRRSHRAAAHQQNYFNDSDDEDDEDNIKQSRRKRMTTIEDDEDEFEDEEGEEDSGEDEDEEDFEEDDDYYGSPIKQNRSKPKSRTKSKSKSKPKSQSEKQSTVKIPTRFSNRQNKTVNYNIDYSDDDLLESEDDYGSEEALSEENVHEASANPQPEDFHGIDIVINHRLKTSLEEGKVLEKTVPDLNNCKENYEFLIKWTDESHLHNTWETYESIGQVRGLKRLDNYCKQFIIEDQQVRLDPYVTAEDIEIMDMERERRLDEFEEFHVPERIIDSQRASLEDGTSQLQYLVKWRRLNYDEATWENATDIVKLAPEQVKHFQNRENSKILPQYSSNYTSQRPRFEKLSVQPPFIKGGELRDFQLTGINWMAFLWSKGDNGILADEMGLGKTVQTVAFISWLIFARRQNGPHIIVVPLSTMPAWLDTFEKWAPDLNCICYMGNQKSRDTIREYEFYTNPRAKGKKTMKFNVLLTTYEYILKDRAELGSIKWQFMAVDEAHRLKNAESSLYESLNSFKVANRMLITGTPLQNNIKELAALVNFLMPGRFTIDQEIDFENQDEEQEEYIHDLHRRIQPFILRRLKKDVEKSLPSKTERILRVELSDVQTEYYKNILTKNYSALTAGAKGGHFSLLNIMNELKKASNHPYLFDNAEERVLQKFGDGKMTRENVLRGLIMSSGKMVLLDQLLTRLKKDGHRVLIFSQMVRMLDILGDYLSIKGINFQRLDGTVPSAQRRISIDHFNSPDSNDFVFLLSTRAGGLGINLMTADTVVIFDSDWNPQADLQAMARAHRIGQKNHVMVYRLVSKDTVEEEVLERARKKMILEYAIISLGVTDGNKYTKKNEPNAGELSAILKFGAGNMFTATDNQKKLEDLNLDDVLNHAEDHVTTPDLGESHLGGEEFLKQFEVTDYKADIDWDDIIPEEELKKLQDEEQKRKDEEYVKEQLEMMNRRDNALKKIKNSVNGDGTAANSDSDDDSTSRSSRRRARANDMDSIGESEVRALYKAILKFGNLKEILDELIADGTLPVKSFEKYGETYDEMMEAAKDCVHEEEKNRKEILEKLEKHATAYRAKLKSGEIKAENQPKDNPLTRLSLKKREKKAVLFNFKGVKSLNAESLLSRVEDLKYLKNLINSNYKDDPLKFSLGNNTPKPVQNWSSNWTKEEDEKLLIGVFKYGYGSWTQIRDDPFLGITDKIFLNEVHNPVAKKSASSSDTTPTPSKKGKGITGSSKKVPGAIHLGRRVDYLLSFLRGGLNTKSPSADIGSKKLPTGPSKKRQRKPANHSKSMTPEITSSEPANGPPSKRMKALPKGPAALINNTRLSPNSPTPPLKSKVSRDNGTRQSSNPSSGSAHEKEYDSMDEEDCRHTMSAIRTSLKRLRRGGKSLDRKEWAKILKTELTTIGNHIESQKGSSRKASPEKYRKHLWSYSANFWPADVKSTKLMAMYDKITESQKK

As to `O=S(=O)(NCC1CCN(c2cnccn2)CC1)c1c(F)cccc1F`, the Percent Effect in experiment [1] is 0.613%; in experiment [2], 5.2%; in experiment [3], -0.808%; in experiment [4], -3.89%; in experiment [5] it was -5.82%; in experiment [6], 9.68%. The Percent Effect in experiment [7] was 5.74%; in experiment [8], 8.19%; in experiment [9] it was 3.17%; in experiment [10] it was 6.41%; in experiment [11], -7.48%.
Consider `O=C(c1ccnnc1)N1C[C@@H](OCC2CCCC2)[C@H]2OCCC[C@H]21`, for which the Percent Effect was -7.56% in experiment [1]; 8.11% in experiment [2]; 0.254% in experiment [3]; -1.77% in [4]; -1.95% in experiment [5]; 3.33% in experiment [6]. The Percent Effect in experiment [7] is 11.8%; in [8], -12.9%; in [9] it was 12.9%; in experiment [10] it was -8.54%; in experiment [11], -5.93%.
Take `Cc1nccnc1N1CCC2(CCCN(C3CCOCC3)C2=O)C1` (stereo unspecified): the Percent Effect is -7.49% in [1]; -2.74% in experiment [2]; 0.961% in experiment [3]; -4.09% in experiment [4]; -5.56% in experiment [5]; 0% in experiment [6]. Besides, the Percent Effect was -1.63% in [7]; 27.4% in experiment [8]; 0% in experiment [9]; -3.7% in experiment [10]; 0.0613% in experiment [11].
In the case of `CC(CCN1CCn2nc(CNC(=O)N(C)C)cc2C1)c1ccccc1` (stereo unspecified), the Percent Effect was -0.0552% in experiment [1]; 5.41% in experiment [2]; -1.77% in [3]; 16.6% in experiment [4]; 4.25% in experiment [5]; 8.1% in experiment [6]. Further, the Percent Effect in [7] is 6.9%; in [8], 16.3%; in experiment [9], 6.88%; in experiment [10] it was 19.5%; in experiment [11], -3.46%.
Turning to `COCCN1CCN(CCCS(=O)(=O)c2ccccc2)CC1C` (stereo unspecified), the Percent Effect in [1] is -1.14%; in [2], -5.41%; in experiment [3] it was -5.83%; in [4] it was 0.945%; in [5], 6.22%; in [6], 0.554%. Also, the Percent Effect was 4.13% in [7]; -19.8% in experiment [8]; 4.95% in experiment [9]; 1.22% in experiment [10]; -0.0339% in experiment [11].
With `Cc1nc(C)n(CC2CCCCN2CC(=O)Nc2cccnc2)n1` (stereo unspecified), the Percent Effect in experiment [1] is -1.75%; in experiment [2] it was 4.17%; in experiment [3], -8.52%; in experiment [4], 22%; in experiment [5], 3.98%; in experiment [6], 9.71%. Moreover, the Percent Effect is 8.25% in experiment [7]; -0.793% in experiment [8]; 5.26% in [9]; 10.3% in [10]; -2.02% in [11].
As for `Cc1ncsc1CN1CC[C@H]2C(=O)N(c3ccccc3)CCO[C@H]2C1`, the Percent Effect in experiment [1] was -1.58%; in experiment [2] it was 10.7%; in experiment [3], 7.3%; in experiment [4] it was -5.67%; in experiment [5] it was -0.591%; in experiment [6] it was 1.17%. Moreover, the Percent Effect in experiment [7] is 16.5%; in [8], 14.6%; in experiment [9], 11.7%; in experiment [10], 16.7%; in [11], -4.23%.
On to `COCC(=O)N1CCN(C(=O)c2scnc2C)CC1`, for which the Percent Effect in experiment [1] was -4.41%; in experiment [2], 7.89%; in experiment [3], 1.74%; in experiment [4], 5.01%; in experiment [5], 2.82%; in experiment [6], -4.73%. Moreover, the Percent Effect in experiment [7] turned out to be 12.4%; in experiment [8], 19.8%; in experiment [9], 1.06%; in experiment [10], 10.4%; in [11] it was 0.643%.
`Cc1ccc(-c2nc(CN3CCOC(c4ccccc4)C3)cs2)o1` (stereo unspecified): the Percent Effect is 0.984% in experiment [1]; -24.3% in [2]; -0.197% in experiment [3]; 6.73% in experiment [4]; 2.7% in [5]; 3.81% in experiment [6]. Moreover, the Percent Effect is 12.6% in experiment [7]; -17.4% in experiment [8]; 3.7% in experiment [9]; 0% in experiment [10]; 17.1% in experiment [11].
As for `Cc1nc(CN2CCCC(N(C)Cc3c(C)noc3C)C2)no1` (stereo unspecified), the Percent Effect in [1] is -2.99%; in [2], -15.6%; in [3], -0.475%; in [4], -1.55%; in [5] it was 9.7%; in experiment [6] it was -0.21%. Moreover, the Percent Effect in experiment [7] is 16.6%; in experiment [8], 6.79%; in experiment [9], 1.91%; in [10], 9.41%; in [11], -22.6%.
Turning to `Cc1nonc1C(=O)N1CCCC(c2ncncc2-c2ccncc2)C1` (stereo unspecified), the Percent Effect in experiment [1] is -5.71%; in experiment [2], 8%; in experiment [3] it was 11.1%; in [4], 2.77%; in experiment [5], -0.591%; in experiment [6], 0.699%. In addition, the Percent Effect was 3.08% in experiment [7]; -1.27% in experiment [8]; 5.32% in experiment [9]; 8.97% in experiment [10]; -4.88% in experiment [11].
